Measurements published in paper PMC5700166.
Substitutions are numbered along the chain they refer to.

How the values were obtained:
Test in all cases: protein-binding microarray (PBM); PBM: ~300 nM protein, 6 mM HEPES pH 7.8, 80 mM KCl, 0.5 mM EDTA, 0.5 mM EGTA, 6% glycerol, 35 ng/ul poly-dIdC, 1% milk, 1 h, room temperature; Ap Aiptasia and Nv Nematostella (sea anemones) / Co Capsaspora / Aq Amphimedon (sponge) / Dm Drosophila / Hu human; RHD is the Rel homology domain; high values mean tight binding
Details in all cases: dsDNA, one strand shown
GST-Ap-NF-kB RHD = molecular target: T1, GST-Ap-NF-kB RHD (Exaiptasia pallida (Aiptasia), UniProt A0A913YAJ5 2-422)
T1 sequence: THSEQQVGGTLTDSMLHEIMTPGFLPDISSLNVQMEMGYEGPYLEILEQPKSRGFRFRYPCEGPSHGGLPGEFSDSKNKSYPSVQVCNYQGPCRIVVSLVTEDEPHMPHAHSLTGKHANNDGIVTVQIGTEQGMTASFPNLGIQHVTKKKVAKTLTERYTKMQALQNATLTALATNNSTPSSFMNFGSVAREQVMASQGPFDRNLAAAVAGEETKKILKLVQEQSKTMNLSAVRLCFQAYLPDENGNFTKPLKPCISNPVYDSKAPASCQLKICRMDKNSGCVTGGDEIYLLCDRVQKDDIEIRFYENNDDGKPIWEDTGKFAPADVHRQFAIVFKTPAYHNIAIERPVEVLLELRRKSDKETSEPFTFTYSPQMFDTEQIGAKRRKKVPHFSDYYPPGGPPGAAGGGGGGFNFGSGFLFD

[1] = molecular target: T2, GST-Nv-NF-kB (Cys allele) (Nematostella vectensis, UniProt E5G601 2-411)
T2 sequence: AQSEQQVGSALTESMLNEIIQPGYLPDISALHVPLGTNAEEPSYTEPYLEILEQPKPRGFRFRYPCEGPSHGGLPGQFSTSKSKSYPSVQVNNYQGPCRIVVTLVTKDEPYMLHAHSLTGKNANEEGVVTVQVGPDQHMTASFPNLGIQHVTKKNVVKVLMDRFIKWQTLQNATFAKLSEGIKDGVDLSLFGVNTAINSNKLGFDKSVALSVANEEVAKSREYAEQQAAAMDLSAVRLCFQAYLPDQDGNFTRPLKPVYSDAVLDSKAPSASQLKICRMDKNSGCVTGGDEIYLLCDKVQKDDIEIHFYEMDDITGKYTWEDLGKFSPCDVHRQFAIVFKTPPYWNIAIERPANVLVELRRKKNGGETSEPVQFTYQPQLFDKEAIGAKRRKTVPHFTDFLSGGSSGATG

[2] = molecular target: T3, GST-Nv-NF-kB (Ser allele) (Nematostella vectensis, UniProt A7UNT2 2-411)
T3 sequence: T2 sequence with Q21R, C66S, S207N, E215Q, V217A, E225K, A268E, D399E

GST-Co-NF-kB = molecular target: T4, GST-Co-NF-kB (Capsaspora owczarzaki, UniProt F1ARL5 200-546)
T4 sequence: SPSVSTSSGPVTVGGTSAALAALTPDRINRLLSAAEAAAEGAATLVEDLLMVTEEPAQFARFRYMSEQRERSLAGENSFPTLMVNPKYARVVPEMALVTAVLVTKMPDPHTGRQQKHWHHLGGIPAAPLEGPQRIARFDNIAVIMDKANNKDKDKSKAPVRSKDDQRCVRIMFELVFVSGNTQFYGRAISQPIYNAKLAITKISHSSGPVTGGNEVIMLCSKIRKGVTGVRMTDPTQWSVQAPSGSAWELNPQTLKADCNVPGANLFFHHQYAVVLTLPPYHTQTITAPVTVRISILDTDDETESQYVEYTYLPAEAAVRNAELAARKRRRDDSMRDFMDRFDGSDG

GST-Dm-Relish = molecular target: T5, GST-Dm-Relish (Drosophila melanogaster, UniProt Q94527 99-473)
T5 sequence: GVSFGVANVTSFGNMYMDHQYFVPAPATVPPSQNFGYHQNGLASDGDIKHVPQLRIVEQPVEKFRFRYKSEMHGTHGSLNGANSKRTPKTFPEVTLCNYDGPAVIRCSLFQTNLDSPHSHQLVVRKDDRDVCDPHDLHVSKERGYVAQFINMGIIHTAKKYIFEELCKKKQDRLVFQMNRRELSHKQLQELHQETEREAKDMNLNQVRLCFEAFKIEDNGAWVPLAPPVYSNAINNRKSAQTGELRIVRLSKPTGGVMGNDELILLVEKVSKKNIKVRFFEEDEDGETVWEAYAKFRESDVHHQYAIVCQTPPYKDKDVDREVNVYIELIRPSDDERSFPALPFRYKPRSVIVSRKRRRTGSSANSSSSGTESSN

GST-Aq-NF-kB = molecular target: T6, GST-Aq-NF-kB (Amphimedon queenslandica, UniProt A9Y5G7 2-389)
T6 sequence: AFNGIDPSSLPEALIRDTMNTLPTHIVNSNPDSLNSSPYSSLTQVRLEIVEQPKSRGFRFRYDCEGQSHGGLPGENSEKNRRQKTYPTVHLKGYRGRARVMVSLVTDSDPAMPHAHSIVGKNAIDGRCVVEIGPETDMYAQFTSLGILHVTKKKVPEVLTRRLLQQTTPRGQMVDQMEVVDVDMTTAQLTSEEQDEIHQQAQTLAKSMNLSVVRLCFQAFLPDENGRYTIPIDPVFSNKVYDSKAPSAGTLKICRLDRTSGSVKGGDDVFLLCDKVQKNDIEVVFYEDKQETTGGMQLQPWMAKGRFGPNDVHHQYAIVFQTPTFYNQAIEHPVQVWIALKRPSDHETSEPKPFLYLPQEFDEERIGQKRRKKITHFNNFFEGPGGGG

GST-Hu-p50 = GST-Hu-p50 (Homo sapiens, UniProt P19838 7-356)
Chain of GST-Hu-p50 (P19838 7-356): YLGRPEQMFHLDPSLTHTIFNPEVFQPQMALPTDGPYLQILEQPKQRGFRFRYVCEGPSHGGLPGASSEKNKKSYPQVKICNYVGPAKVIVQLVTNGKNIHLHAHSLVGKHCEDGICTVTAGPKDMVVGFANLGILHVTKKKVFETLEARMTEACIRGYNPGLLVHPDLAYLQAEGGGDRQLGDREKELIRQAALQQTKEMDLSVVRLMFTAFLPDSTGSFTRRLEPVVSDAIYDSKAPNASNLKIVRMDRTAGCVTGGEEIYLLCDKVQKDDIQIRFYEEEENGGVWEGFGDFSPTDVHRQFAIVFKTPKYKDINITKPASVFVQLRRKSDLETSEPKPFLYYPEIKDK

Sequence	binding signal (GST-Ap-NF-kB RHD) [z-score]	binding signal [1] [z-score]	binding signal [2] [z-score]	binding signal (GST-Co-NF-kB) [z-score]	binding signal (GST-Dm-Relish) [z-score]	binding signal (GST-Aq-NF-kB) [z-score]	binding signal (GST-Hu-p50) [z-score]
CCGATTAACATCAAAAATTCCCTTGATGTTAATCGGGTCTTGATTCGCTTGACGCTGCTG	6.05	9.28	8.71	4.19	7.19	7.62	6.22
CCGATTAACATCAGGGGAAGAACTGATGTTAATCGGGTCTTGATTCGCTTGACGCTGCTG	4.9	5.96	6.48	6.9	9.56	5.61	4.93
CCGATTAACATCAGGGGGTTCCATGATGTTAATCGGGTCTTGATTCGCTTGACGCTGCTG	7.79	5.3	5.6	1.97	9.47	6.05	5.73
CCGATTAACATCAAAATTTCCCTTGATGTTAATCGGGTCTTGATTCGCTTGACGCTGCTG	5.11	8.26	7.99	5.01	4.81	7.6	5.41
CCGATTAACATCAGGGGGATACCTGATGTTAATCGGGTCTTGATTCGCTTGACGCTGCTG	7.92	7.48	6.28	6.16	8.18	8.7	5.56
CCGATTAACATCAAGTATCCCCCTGATGTTAATCGGGTCTTGATTCGCTTGACGCTGCTG	6.69	5.06	6.27	7.27	4.38	4.99	5.34
